Results on three compounds are retold here after PubChem BioAssay AID2762 (National Center for Advancing Translational Sciences (NCATS), 2010).

Records with an inconclusive call do not appear. Values without a mark were called inactive. Active and inactive are the calls of the source. Calls follow the shape of the dose curve; as a rule, active = well fitted inhibition curve with a large enough effect; inconclusive = small, poorly fitted or top-dose-only effect, or effect the other way; inactive = no such curve, though single readings can be large or run the other way.

This assay deals with Nuclear receptor ROR-gamma (Mus musculus) (UniProt P51450). The assay is described as follows: Concentration response confirmation assay for inhibitors of ROR gamma transcriptional activity. The note with it: Drosophila S2 Gal4-RORgamma UAS-luciferase, 20 h; series mostly up to 46.1 µM; activity change, negative = inhibition: at the top concentration. From the text: NIH Molecular Libraries Probe Production Network [MLPCN] NIH Chemical Genomics Center [NCGC] MLPCN Grant: R03 DA026211-01 Assay Provider: Dan Littman, New York University Assay Overview: The retinoic acid-related orphan receptor (ROR) gamma is a transcription factor that has a central role in the differentiation of Th17 cells, a subset of T helper cells that secrete the inflammatory cytokines IL-17, IL-17F, and IL-22. Th17 cells have been implicated in graft versus host disease, autoimmune disease and asthma. ROR gamma is induced in naive T helper cells in the presence of TGF-beta combined with IL-6, IL-21, or IL-23, and thereafter directs the expression of the Th17 lineage cytokines. To study the mechanism of action of ROR gamma, an insect cell-based assay was screened. This Drosophila Schneider cell line was stably transfected with two vectors: a gene expressing a fusion of the Gal4 DNA binding domain and ROR gamma transactivation domain under the control of the metallothionine promoter and a Photinus luciferase reporter regulated by the Gal4 binding site enhancer, UAS. […] Small molecule inhibitors of ROR gamma activity are detected by a decrease in luciferase reporter activity.
Nuclear receptor ROR-gamma (Mus musculus), sequence (P51450 whole entry, looked up, the tested form may be a part): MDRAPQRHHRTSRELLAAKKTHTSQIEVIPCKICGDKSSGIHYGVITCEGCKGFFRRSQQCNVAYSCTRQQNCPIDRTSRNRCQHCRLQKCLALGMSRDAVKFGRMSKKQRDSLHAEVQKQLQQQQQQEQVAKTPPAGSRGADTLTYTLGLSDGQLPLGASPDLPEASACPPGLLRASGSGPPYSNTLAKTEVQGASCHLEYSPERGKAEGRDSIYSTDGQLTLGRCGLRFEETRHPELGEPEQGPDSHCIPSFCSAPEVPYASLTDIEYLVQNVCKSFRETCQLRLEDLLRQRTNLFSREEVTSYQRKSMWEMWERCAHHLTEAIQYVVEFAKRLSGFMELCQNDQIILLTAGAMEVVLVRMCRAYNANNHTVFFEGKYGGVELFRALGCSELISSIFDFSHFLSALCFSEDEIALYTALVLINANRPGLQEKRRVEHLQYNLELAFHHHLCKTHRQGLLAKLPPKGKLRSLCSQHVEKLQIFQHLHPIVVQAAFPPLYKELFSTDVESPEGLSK
Assay Protocol Summary: For screening, 600 cells in 4 uL/well were dispensed into white solid 1536-well plates (Grenier) using a solenoid-based dispenser. Following transfer of 23 nL compound or DMSO vehicle by a pin tool, the plates were incubated 1 hr at ambient temperature, and 1 uL/well copper sulfate (700 uM final concentration) was added. The plates were centrifuged 15 s at 1000 RPM and incubated 20 hr at ambient temperature. After addition of 1.5 uL Photinus luciferase detection reagent, the plates were incubated 10 min at ambient temperature and then read by an ViewLux (Perkin Elmer) to detect luminescence. Keywords: NIH Roadmap, MLPCN, MLI, MLSMR, qHTS, NCGC, qHTS, nuclear hormone receptor, retinoic acid-related orphan receptor, ROR gamma
Consider `O=C(Nc1ncc(Cc2ccccc2)s1)C1=NCCN1`, for which the Potency is 9.96 µM (active).
Turning to `Cc1nc2ccccc2c(=O)n1-c1cc([N+](=O)[O-])cc([N+](=O)[O-])c1`, the “activity change, negative = inhibition” value was 39.9%.
With `Cn1ncnc2c(=O)n(C)c(=O)nc1-2`, the Potency is 0.996 µM (active).
